In the library only some 1.6% were active in any assay of this set; here they are far more common.
KCNQ2 inh: KCNQ2 (rat) channel inhibition | O88943 | CHO-K1 KCNQ2, FluxOR thallium flux, 20 min; hits give low values | B-score at 10 µM | 310,000 compounds, 1.1% hits | AID 2156;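 active means fluorescence ratio B-score at most minus 3 library SDs, with starting brightness B-score within 2 library SDs, cut at about -5.5 in these data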
KCNQ2 enhance: KCNQ2 (rat) channel potentiation | CHO-K1 KCNQ2, FluxOR thallium flux fluorescence; hits give high values | AID 2239 | B-score at 10 µM | O88943 | 310,000 compounds, 0.54% hits;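 active means fluorescence ratio B-score at least 3 SD of library B-scores, with initial fluorescence B-score within 3 of them, cut at about 5.3 in these data; same plate scores as AID 2156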;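 further: B-score of peak minus minimum over baseline fluorescence ratio after K+ and Tl+ stimulus; positive B-score means potentiation of KCNQ2 with more thallium influx and brighter signal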
KCNQ2 inh conf: confirmation of rat KCNQ2 potassium channel inhibitors. shares compounds with KCNQ2 inh. KCNQ2-expressing cells, thallium flux, inhibition; hits give low values. activity change, negative = inhibition, % at 10 µM. 1,000 compounds, 57% hits. AID 493025;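 further: 0% = vehicle wells and values are ratio percent relative to vehicle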
KCNQ1 spec: selectivity of KCNQ2 inhibitors against human KCNQ1 | shares compounds with KCNQ2 inh | KCNQ1-expressing cells, FluxOR thallium flux fluorescence; hits give low values | activity change, negative = inhibition, % at 10 µM | 1,000 compounds, 15% hits | AID 493026;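 active means activity change at least 3 SD of negative controls below their mean in both duplicate wells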;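 further: CHO cells stably transfected with KCNQ1 and depolarized by potassium stimulus; peak minus minimum fluorescence over baseline after thallium addition; 0% = vehicle negative control and -100% = blank without thallium stimulus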
CHO parental ctr: activity in parental CHO cells lacking KCNQ2. shares compounds with KCNQ2 inh. thallium flux counter-screen; hits give low values. activity change, % at 10 µM. 1,000 compounds, 14% hits. AID 493029;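 further: 0% = vehicle negative controls with stimulus buffer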
KCNQ2 inh confirm: blocks rat KCNQ2 current in automated patch clamp; shares compounds with KCNQ2 inh; KCNQ2-expressing cells; calls only at 10 µM; 550 compounds, 49% hits; AID 588531
Kir21 confirm: confirmation of mouse Kir2.1 potassium channel inhibitors; shares compounds with KCNQ2 enhance; 2,300 compounds, 41% hits; Kir2.1-expressing cells, FluxOR thallium flux fluorescence; hits give low values; Tl flux remaining, % of negative control (hits give low values), % at 10 µM;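 active means Primary-screen hit whose thallium flux fell at least 3 control SD below untreated wells in both duplicates, with normal baseline fluorescence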;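 further: 0% = blank wells without stimulus and 100% = stimulated no-compound controls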
Target sequence (P35561 whole entry, looked up): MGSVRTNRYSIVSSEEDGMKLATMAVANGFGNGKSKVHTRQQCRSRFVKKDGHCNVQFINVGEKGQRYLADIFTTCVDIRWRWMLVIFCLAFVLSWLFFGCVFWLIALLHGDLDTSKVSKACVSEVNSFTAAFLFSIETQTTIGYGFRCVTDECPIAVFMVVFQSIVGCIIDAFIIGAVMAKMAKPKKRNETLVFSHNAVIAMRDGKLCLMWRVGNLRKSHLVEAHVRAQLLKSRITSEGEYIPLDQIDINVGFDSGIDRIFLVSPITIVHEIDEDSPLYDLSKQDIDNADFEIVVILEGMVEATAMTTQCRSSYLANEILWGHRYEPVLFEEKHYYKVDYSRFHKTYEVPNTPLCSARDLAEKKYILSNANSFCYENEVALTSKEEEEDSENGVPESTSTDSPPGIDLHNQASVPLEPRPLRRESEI
HEK293 Tl flux: parental HEK293 activity in Kir2.1 inhibitor counter-screen; parental HEK293 cells, FluxOR thallium flux fluorescence; 0% = unstimulated blank wells; 2,300 compounds, 19% hits; shares compounds with KCNQ2 enhance; FluxOR signal as % of negative control (100 = no effect), % at 10 µM;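 active means dye signal at least 3 control SD above or below untreated wells in both duplicates, raw fluorescence within 3, either direction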;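 further: percent is based on the flux ratio of peak minus minimum fluorescence over baseline F0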
CHO-K1 Tl ctr: parental CHO-K1 activity in KCNQ2 potentiator counter-screen; shares compounds with KCNQ2 enhance; parental CHO-K1 cells, FluxOR thallium flux fluorescence; zero = vehicle mean+3SD, 100% = vehicle-minus-blank window; activity increase over 3SD of controls, % at 10 µM; 1,200 compounds, 43% hits; AID 2282;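 active means signal rise of at least 3 SD above the untreated control mean, in both duplicate wells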;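 further: counter screen of KCNQ2 potentiator hits so any rise reflects channel-independent effects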
KCNQ1 sel pot: tests whether KCNQ2 potentiators also act on human KCNQ1; CHO KCNQ1 stable, FluxOR thallium flux fluorescence; beyond 3SD, as % of vehicle-control signal; 1,200 compounds, 28% hits; shares compounds with KCNQ2 enhance; activation over 3SD threshold, % at 10 µM; AID 2283;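 active means fluorescence ratio rise of at least 3 SD of vehicle wells above their mean, in both replicate wells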;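 further: 0% = vehicle mean plus 3 SD and 100% = vehicle minus unstimulated blank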
KCNQ2 pot conf: confirmation of rat KCNQ2 potassium channel potentiators. 1,200 compounds, 68% hits. shares compounds with KCNQ2 enhance. CHO-KCNQ2 cells, FluxOR thallium flux fluorescence. AID 2287. potentiation, less the hit threshold, % at 10 µM;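 active means fluorescence ratio rising 3 SD or more over the vehicle control mean in both replicates, plus primary screen hit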;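 further: peak minus minimum thallium fluorescence divided by baseline after K/Tl stimulus; 0% = vehicle mean plus 3 SD and 100% = vehicle minus unstimulated blank difference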
Kir2-1 sel: tests whether KCNQ2 potentiators also affect mouse Kir2.1 | shares compounds with KCNQ2 enhance | AID 2345 | activity over 3SD threshold, % at 10 µM | HEK293 Kir2.1, FluxOR thallium flux fluorescence | 1,200 compounds, 2% hits;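 active means fluorescence ratio rise of at least 3 SD above the vehicle-control mean, seen in both replicates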;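 further: 0% = vehicle mean plus 3 SD and 100% = vehicle minus no-stimulus blank window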
KCNQ2 W236L pot: KCNQ2 potentiators acting on retigabine-insensitive rat KCNQ2 W236L mutant | shares compounds with KCNQ2 enhance | CHO KCNQ2-W236L, automated patch clamp current | current increase over 3SD of negative controls (%), hits give high values, % at 25 µM | 940 compounds, 10% hits;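 active means current increase at least 3 SD of the untreated controls above them in both duplicate recordings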
* hit, by the source's call; i = inactive; . = no result shown; + = active, no number. Unless noted, how the calls were made is not given here.

SMILES | KCNQ2 inh | KCNQ2 enhance | Kir21 confirm | HEK293 Tl flux | others
CCCC(=O)NCCc1nc2ccccc2n1CCC | i | 1.98 | . | .
O=C(Nc1cccc(Cl)c1)N(CCN1CCOCC1)Cc1ccccc1F | i | . | . | .
S=c1[nH]nc(-c2cccs2)n1/N=C/c1cn(-c2ccccc2)nc1-c1cccs1 | i | 6.9* | i | i | CHO-K1 Tl ctr=-0.8;KCNQ1 sel pot=80.5*;KCNQ2 pot conf=-2.7;Kir2-1 sel=-34.1;KCNQ2 W236L pot=i
COc1cccc(CN2CCN(C(=O)c3oc4c(F)cccc4c3C)CC2=O)c1 | i | . | . | .
COc1cc(OC)c2c(-c3ccccc3)cc(=O)oc2c1C(CCN1CCCC(C)C1)c1ccc(N(C)C)cc1 (configuration not stated) | i | . | . | .
C1CCN=C(NC23CC4CC(CC(C4)C2)C3)CC1 | i | . | . | .
NC(=O)C1CCN(CC(=O)NC2CCCc3ccccc32)CC1 (configuration not stated) | i | 1.54 | . | .
COc1ccc(OCc2cc(C(=O)N3CCN(CC(=O)N(C)C)CC3)no2)c(Cl)c1 | i | . | . | .
COc1cccc(CN2CCCC(C(=O)c3ccc4c(c3)OCO4)C2)c1O (configuration not stated) | i | . | . | .
CCOc1ccccc1N1CCN(C(=O)c2ccc(-c3ccc(OC(C)=O)cc3)cc2)CC1 | i | . | . | .
Cc1c(C(=O)Nc2ccc3c(c2)OCO3)oc2ccccc12 | i | . | . | .
CCCP(=O)(CC(=O)O)c1ccccc1 (configuration not stated) | i | 1.11 | . | .
Cc1ccc2c(c1)N(C(=O)CCC(=O)NCc1ccccc1)CC(C)O2 (configuration not stated) | i | . | . | .
N/C(Cc1ccccc1Sc1ccccc1)=N\O | i | 0.89 | . | .
CCCn1c(NCc2c[nH]c3ccccc23)nc2ccccc21 | -7.94* | -7.94 | 42.5%* | i | KCNQ2 inh conf=-27.5%*;KCNQ1 spec=i;CHO parental ctr=i;KCNQ2 inh confirm=+
CCCNC(=S)NNC(=O)c1cc(C2CC2)nc2ccccc12 | i | 0.76 | . | .
Cc1cc(C)n(-c2nc(SCCN(C)C)c3c4c(sc3n2)CCCC4)n1 | -8.89* | -8.89 | i | i | KCNQ2 inh conf=-30.0%*;KCNQ1 spec=-31.0%*;CHO parental ctr=i;KCNQ2 inh confirm=i
Oc1ccccc1N=Nc1ccccc1O | i | 7.9* | i | i | CHO-K1 Tl ctr=-11.3;KCNQ1 sel pot=-9.8;KCNQ2 pot conf=-22.8;Kir2-1 sel=-32.1
O=C(NCc1ccccn1)c1ccc2c(=O)n(CCc3ccccc3)c(=O)[nH]c2c1 | i | 0.28 | . | .
COc1cc(CNCCc2ccccc2)cc(Cl)c1OCc1ccccc1 | -7.22* | -7.22 | 31.0%* | i | KCNQ2 inh conf=i;KCNQ1 spec=i;CHO parental ctr=i
O=C(/C=C/c1cc(Br)ccc1O)c1ccco1 | -7.68* | -7.68 | 73.0%* | i | KCNQ2 inh conf=-35.5%*;KCNQ1 spec=-41.0%*;CHO parental ctr=-29.0%*;KCNQ2 inh confirm=i
Clc1ccccc1OCCCn1ccnc1 | i | 1.14 | . | .
Cc1cc(C)nc(N(C#N)CC(=O)c2ccccc2)n1 | i | 1.31 | . | .
CN1\C(=C/C=C/C=C/C=[N+](C)C)C(C)(C)c2ccccc21 | -9.69* | -9.69 | 11.5%* | i | KCNQ2 inh conf=-48.0%*;KCNQ1 spec=-36.5%*;CHO parental ctr=-35.5%*;KCNQ2 inh confirm=+
COc1ccc(CNc2nc3nc(C)c(Cl)c(C)n3n2)cc1OC | i | 0.03 | . | .
SMILES | KCNQ2 inh | KCNQ2 enhance | Kir21 confirm | HEK293 Tl flux | others
COc1ccc(NC(=O)Cn2nnc(-c3ccccc3NS(=O)(=O)c3ccccc3)n2)cc1 | i | . | . | .
Cc1ccccc1C1NC(=O)Cc2ccccc21 (configuration not stated) | i | 0.31 | . | .
COc1ccccc1C(=O)OCn1nnc2ccccc2c1=O | i | . | . | .
COc1ccc([N+](=O)[O-])c(OC)c1C(=O)NC(=O)Nc1nc(C)nc(C)n1 | i | . | . | .
CC(/C=N/n1c(C2CCCCC2)n[nH]c1=S)=C\c1ccccc1 | i | 8.35* | i | i | CHO-K1 Tl ctr=92.0*;KCNQ1 sel pot=23.4*;KCNQ2 pot conf=-14.7;Kir2-1 sel=-26.1
CCCc1nn2c(=O)c(C(c3cccc(Cl)c3)c3c(O)nc4sc(CCC)nn4c3=O)c(O)nc2s1 | i | 0.65 | . | .
NC(=O)COc1cccc(/C=N/NC(=O)c2ccc(-n3cccc3)cc2)c1 | i | 1.19 | . | .
Cc1ccc(N(CCCCN2C(=O)c3ccccc3C2=O)C(=O)c2ccc(Cl)s2)cc1 | i | . | . | .
N=c1c2c(-c3ccccc3)c(-c3ccccc3)n(Cc3ccco3)c2ncn1CCO | -7.04* | -7.04 | 37.0%* | i | KCNQ2 inh conf=i;KCNQ1 spec=i;CHO parental ctr=i
O=C(c1cccc(S(=O)(=O)Nc2ccc(Br)cc2)c1)N1CCC1 | i | 1.35 | . | .
O=C(Nc1ccccc1F)Nc1cc(S(=O)(=O)N2CCOCC2)ccc1N1CCCC1 | i | 0.12 | . | .
CSc1scc2c1-c1nc(SCC(=O)C(C)(C)C)ncc1CC2 | i | 6.68* | i | i | CHO-K1 Tl ctr=-10.9;KCNQ1 sel pot=61.0*;KCNQ2 pot conf=2.8*;Kir2-1 sel=-37.2;KCNQ2 W236L pot=i
COCCNC(=O)Cn1cnc2sc(C)c(S(=O)(=O)N3CCC(C)CC3)c2c1=O | i | . | . | .
CCN1/C(=C/c2sc(-c3ccccc3C)c[n+]2C)Sc2ccccc21 | -7.01* | -7.01 | 23.5%* | i | KCNQ2 inh conf=i;KCNQ1 spec=i;CHO parental ctr=i
Cc1ccc(OCC(=O)Nc2ccccc2N2CCOCC2)c(C)c1 | -7.42* | -7.42 | 61.0%* | i | KCNQ2 inh conf=i;KCNQ1 spec=i;CHO parental ctr=i
Cc1ccc(C)c(NC(=S)NNC(=O)c2csc3c2CCCC3)c1 | i | 2.6 | . | .
COc1ccc(Cl)cc1NC(=O)c1nc2nc(C)cc(C(F)F)n2n1 | i | 1.66 | . | .
Cc1ccc(C(C)C)c(OCC(=O)NCC(c2cccs2)N2CCOCC2)c1 (configuration not stated) | -8.42* | -8.42 | 77.5%* | i | KCNQ2 inh conf=-38.5%*;KCNQ1 spec=i;CHO parental ctr=i;KCNQ2 inh confirm=i
COc1cc2c(cc1OC)CN(CC(=O)Nc1cccc(C)c1)CC2 | i | . | . | .
